# Experimental data reported in PubChem BioAssay.
# Calls of active or inactive are those of the source.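 How the source made its calls: active means inhibition above 50%; inactive means the rest.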
# Test: HepG2 cytotoxicity, primary screen, cytotoxicity control for P. falciparum antimalarial project, cell-based, ATP luminescence (AID 2303);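 further: 0% = DMSO wells and 100% = digitonin-killed cells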
# Conditions: HepG2 viability, 24-48 h, at 10 µM, hits give high values
row,Structure (SMILES),inhibition
1,Cc1cc(F)ccc1N(c1nc(-c2cc(Cl)ccc2Cl)cs1)C1CCNC1 (centres undefined),19% (inactive)
2,CCc1nc2nc(C)cc(Nc3ccc(F)c(Cl)c3)n2n1,2% (inactive)
3,CN(C)CCNC(=O)c1cc2c(-c3ccc(Cl)cc3)nn(C)c2s1,18% (inactive)
4,CC(=O)c1sc(NC(=O)Nc2ccc(C)cc2C)nc1C,5% (inactive)
5,CCC(=O)NC(c1ccco1)c1cc(Cl)c2cccnc2c1O (centres undefined),58% (active)
6,CCNc1cc(C)nc(Nc2ccc(NC(=O)c3ccccc3Br)cc2)n1,46% (inactive)
7,CCN(CCS(C)(=O)=O)Cc1ccc(-c2ccc3ncnc(Nc4ccc(OCc5cccc(F)c5)c(Cl)c4)c3c2)o1,5% (inactive)
8,Cc1cccc(C)c1N1CCN(C2CCC(NC(=O)/C=C/c3ccccc3)CC2)CC1 (centres undefined),38% (inactive)
9,COc1cc2c(cc1C(F)(F)F)N(C(=O)Nc1cc(Br)cc(-c3cccnc3)c1)CC2,8% (inactive)
10,CCOc1cc(Br)c(C(C)NC(=O)c2ccccc2)cc1OCC (centres undefined),-2% (inactive)
11,Cc1cnccc1/C=C/c1cccc(OCCCN2CCc3ccc(S(C)(=O)=O)cc3CC2)c1,1% (inactive)
12,Cn1nc(-c2cccc(CNC3CCc4ccccc43)c2)c2cnc(NC3CCCC3)nc21 (centres undefined),14% (inactive)
13,O=C(N[C@@H](Cc1ccccc1)C(=O)NC1CCCCCC1)c1ccc(O)c(-c2ccc(Cl)c(Cl)c2)c1,-6% (inactive)
14,CC(=O)N1CCN(c2ccc(NC(=O)c3oc(-c4ccccc4)nc3C(F)(F)F)cn2)CC1,-6% (inactive)
15,Cc1cc(F)ccc1[C@H]1C[C@H](N2CCOCC2)CCN1C(=O)N(C)[C@@H](C)c1cc(C(F)(F)F)cc(C(F)(F)F)c1,4% (inactive)
16,CCNC(=O)Nc1cccc(-c2ccc(-c3nc4c(C)cccc4[nH]3)s2)c1,32% (inactive)
17,CC1(C)C[C@@H]2C[C@@](C)(CN2C(=O)c2cc(C(C)(C)C)nn2Cc2ccccc2)C1,-3% (inactive)
18,Brc1ccsc1-c1nc(NCCC(c2ccccc2)c2ccccc2)no1,17% (inactive)
19,Cc1[nH]c(C)c(-c2ccc(OCCn3cnc(Cl)c3Cl)cc2)c(=O)c1Br,2% (inactive)
20,COc1ccc2nc(C)cc(NN=Cc3ccc(Cl)cc3)c2c1,2% (inactive)

row,Structure (SMILES),inhibition
1,CN1CCC(NCc2ccc(-c3cccc(S(=O)(=O)NCCc4ccccn4)c3)cc2)CC1,42% (inactive)
2,Cc1cccc(Cl)c1S(=O)(=O)Nc1cccc(CCN2CCC(N3CCCCC3)CC2)c1,34% (inactive)
3,C=CCc1cc(C)ccc1OCCCON1C(N)=NC(N)=NC1(C)C,64% (active)
4,O=C(/C=C/c1ccsc1)N1CCC(CCN2CCC(c3c[nH]c4ccccc34)CC2)CC1,37% (inactive)
5,NC(=NCc1ccc(Cl)c(Cl)c1)NC(=NCCCCCCN=C(NC(N)=NCc1ccc(Cl)c(Cl)c1)N1CCCCC1)N1CCCCC1,6% (inactive)
6,O=C(/C=C/c1ccc(Cl)cc1)NCCCCCN1CCCC(C(=O)Nc2ccc(Cl)c(Cl)c2)C1 (centres undefined),27% (inactive)
7,COc1cc(Nc2ccnc3cc(-c4ccncc4)ccc23)cc(OC)c1OC,9% (inactive)
8,CCOc1cc(C(=O)NC2CCN(Cc3ccccc3)CC2)ccc1-c1nc2cc(Cl)c(Cl)cc2[nH]1,24% (inactive)
9,Cc1[nH]c(C)c(-c2ccc(Oc3cccc(Cl)c3)cc2)c(=O)c1Br,46% (inactive)
10,COc1cccc(Nc2c(C(N)=O)cnc3ccc(-c4ccc(S(C)=O)cc4)cc23)c1 (centres undefined),-3% (inactive)
11,COc1ccc(CN2CCCN(Cc3ccc(C(=O)Nc4ccc(Cl)cc4)cc3)CC2)cc1,46% (inactive)
12,Nc1nc(N)c2c(ccc3c2ccn3CCCCO)n1,61% (active)
13,CCNC(=O)N[C@@H]1CN[C@@H](C#Cc2cc3c(Nc4ccc(OCc5cccc(F)c5)c(Cl)c4)ncnc3s2)C1,-2% (inactive)
14,CS(=O)(=O)CCNCc1cc(-c2cc3ncnc(Nc4ccc(OCc5cccc(F)c5)c(Cl)c4)c3s2)cs1,8% (inactive)
15,COc1ccccc1CCN1CCC(CN(C)Cc2ccc(O)c(Cl)c2)CC1,19% (inactive)
16,O=c1cc(NCCCNCc2cccc(SC(F)(F)F)c2)[nH]c2ccccc12,-9% (inactive)
17,CCCCCCN=C(N)c1ccc(OCCCCCOc2ccc(C(N)=NCCCCCC)cc2)cc1,55% (active)
18,COc1ccc(NC(=O)c2ccc(-c3ccc(-c4cccnc4)cc3)c(C)c2)cc1OCCN(C)C,24% (inactive)
19,COc1ccc2nccc(NC(=O)N3CCC(NCc4cc5ccccc5[nH]4)CC3)c2n1,27% (inactive)
